The campaign covered roughly 66,000 compounds. About 960 (1.5%) showed an effect of 50% or more. What follows is part of a selection rich in strong results, with near analogues and random picks from the rest.
System: Trypanosoma brucei
Experiment: Trypanosoma brucei 72 hour study
Type: functional, organism-based
Parameters: scale not given: in the data most compounds retested in dose-response had high values

## Cc1cc(N(C)CC2COc3ccccc3O2)nc(C)n1 (stereo unspecified)
30.3 µM, […]
  Percent Effect: -13.97%

## CCN1CC(CN(C)c2cc(C)nc(N)n2)Oc2ccccc21 (stereo unspecified)
30.3 µM, […]
  Percent Effect: 98.13%

## Cc1cc(N(C)CC2COc3ccccc3O2)nc(N)n1 (stereo unspecified)
30.3 µM, […]
  Percent Effect: -9.48%

## CC(C)CS(=O)(=O)N1C[C@H]2C[C@H](C(=O)Nc3cccnc3)[C@@H](C1)O2
30 µM, 30.03 µM
  Percent Effect: -5.396%

## COCCO[C@H]1CCN(c2ccc(C)nn2)[C@H]1Cc1cccnc1.O=C(O)C(F)(F)F.O=C(O)C(F)(F)F
30.3 µM, […]
  Percent Effect: -12.33%

## Fc1cccc(CN2C[C@@H]3COC[C@]3(COCc3ccncc3)C2)c1.O=C(O)C(F)(F)F.O=C(O)C(F)(F)F
30 µM, 30.03 µM
  Percent Effect: -8.118%

## COc1ccccc1CN1C[C@@H]2COC[C@]2(COc2cccnc2)C1.O=C(O)C(F)(F)F.O=C(O)C(F)(F)F
30 µM, 30.03 µM
  Percent Effect: -13.45%

## COc1cc(N2C[C@@H]3COC[C@]3(COCc3ccccn3)C2)ncn1.O=C(O)C(F)(F)F.O=C(O)C(F)(F)F
30 µM, 30.03 µM
  Percent Effect: -23.44%

## COc1ccccc1CN1C[C@@H]2COC[C@]2(COCc2ccncc2)C1.O=C(O)C(F)(F)F.O=C(O)C(F)(F)F
30 µM, 30.03 µM
  Percent Effect: 59.56%

## COc1cc(N2C[C@@H]3COC[C@]3(COc3ncccc3F)C2)ncn1.O=C(O)C(F)(F)F.O=C(O)C(F)(F)F
30 µM, 30.03 µM
  Percent Effect: 51.8%

## COc1cc(N2C[C@@H]3COC[C@]3(COc3ccccn3)C2)ncn1.O=C(O)C(F)(F)F.O=C(O)C(F)(F)F
30.3 µM, […]
  Percent Effect: -11.8%

## N#CC1(C(=O)N2C[C@H]3CC[C@@H]2CN(Cc2cscn2)C3)CCOCC1
30 µM, 30.03 µM
  Percent Effect: -52.3%

## Cc1nn(C)c(C)c1C1CCCN1CC(=O)Nc1nccs1 (stereo unspecified)
30.3 µM, […]
  Percent Effect: -4.403%

## CNC(=O)[C@@H]1C[C@H]2CN(Cc3csc(C)n3)C[C@H]2N1C(C)C.O=C(O)C(F)(F)F.O=C(O)C(F)(F)F
30.3 µM, […]
  Percent Effect: 4.031%

## Cc1nc(C(=O)N2CCN(c3ccc(Cl)c(Cl)c3)CC2)cs1
30.3 µM, […]
  Percent Effect: 12.74%

## Cc1nccc([C@H]2C[C@@H]3CCN(S(C)(=O)=O)C[C@H]3O2)n1
30.3 µM, […]
  Percent Effect: -74.86%

## Cc1nccc([C@@H]2C[C@@H]3CCN(S(C)(=O)=O)C[C@H]3O2)n1
30 µM, 30.03 µM
  Percent Effect: 53.53%

## Cc1nccc([C@H]2C[C@@H]3CCN(S(=O)(=O)C4CC4)C[C@H]3O2)n1
30.3 µM, […]
  Percent Effect: -36.22%

## CCNC(=O)Nc1ccc(N2CCC(OC)CC2)c(C(F)(F)F)c1
30 µM, 30.03 µM
  Percent Effect: -0.4307%

## COc1ccc(CN2CCc3[nH]nc(C(=O)N(C)C)c3C2)cc1.O=C(O)C(F)(F)F
30.3 µM, […]
  Percent Effect: 4.36%

## COc1ccc(F)c(CN(CCCn2ccnc2)Cc2ccc(C)s2)c1.O=C(O)CC(O)(CC(=O)O)C(=O)O
30.3 µM, […]
  Percent Effect: -24.6%

## CN(CC(=O)NC(Cc1ccsc1)c1cccnc1)Cc1cccnc1.Cl (stereo unspecified)
30.3 µM, […]
  Percent Effect: -0.9311%

## CC(C)c1noc(CN(C)C(c2ccc(F)cc2)c2cccnc2)n1 (stereo unspecified)
30 µM, 30.03 µM
  Percent Effect: 70.75%

## CC(C)c1nnc(CN(C)C(c2ccc(F)cc2)c2cccnc2)o1 (stereo unspecified)
30 µM, 30.03 µM
  Percent Effect: -53.44%

## CN(Cc1nnc(C2CC2)o1)C(c1ccc(F)cc1)c1cccnc1 (stereo unspecified)
30 µM, 30.03 µM
  Percent Effect: -93.52%

## Cc1noc(NCc2cn(C)nc2-c2cccnc2)n1
30 µM, 30.03 µM
  Percent Effect: -14.18%

## COCc1cc(NCc2cc(F)ccc2F)n2nccc2n1
30 µM, 30.03 µM
  Percent Effect: -36.1%

## Cc1noc(NCc2ccc(F)cc2F)n1
30.3 µM, […]
  Percent Effect: 72.2%

## CC(C)(C)c1nnc(NCc2ccc(F)cc2)o1
30 µM, 30.03 µM
  Percent Effect: -100%

## Cc1noc(NCc2cc(F)ccc2F)n1
30.3 µM, […]
  Percent Effect: 50.55%

## Cc1noc(CS(=O)(=O)c2cc(F)ccc2F)n1
30.3 µM, […]
  Percent Effect: -4.369%

## Cc1noc(NCc2ccc(F)cc2)n1
30.3 µM, […]
  Percent Effect: 55.37%

## Cc1nnc(NCc2ccc(F)cc2)o1
30 µM, 30.03 µM
  Percent Effect: -52.4%

## Cc1noc(NCc2cn(C)nc2-c2ccncc2)n1
30 µM, 30.03 µM
  Percent Effect: -13.42%

## Cc1occc1C(=O)N1CCc2c(CNS(C)(=O)=O)cncc2C1.Cl
30.3 µM, […]
  Percent Effect: -7.203%

## CN(C)C[C@]12COC[C@H]1CN(C(=O)Cc1ccc3c(c1)OCO3)C2.O=C(O)C(F)(F)F
30 µM, 30.03 µM
  Percent Effect: 24.04%

## Cn1ncc2c(NC3CCSC3)nc(-c3ccncc3)nc21 (stereo unspecified)
30.3 µM, […]
  Percent Effect: 38.84%

## CC(=O)N1CCN(Cc2cccs2)CC2(CC(=O)N(C)C2)C1.O=C(O)C(F)(F)F (stereo unspecified)
30.3 µM, […]
  Percent Effect: -45.81%

## CN1CC(=O)N(c2ccsc2)CC12CCN(C(=O)c1cccn1C)C2.O=C(O)C(F)(F)F (stereo unspecified)
30 µM, 30.03 µM
  Percent Effect: -33.31%

## Cc1noc([C@@H]2CCO[C@@H]3CCN(Cc4ccc(C)s4)C[C@@H]32)n1.O=C(O)C(F)(F)F
30 µM, 30.03 µM
  Percent Effect: 1.711%

## O=C(O)C(F)(F)F.O=C(O)c1c(-c2cncnc2)ncc2c1CCN(CC1CCOC1)C2 (stereo unspecified)
30.3 µM, […]
  Percent Effect: -18.52%

## CCn1ncc2c1C(COCC1CC1)CN(c1ccncn1)C2.O=C(O)C(F)(F)F.O=C(O)C(F)(F)F (stereo unspecified)
30 µM, 30.03 µM
  Percent Effect: -5.077%

## O=C1CCCN1C(CNS(=O)(=O)C1CC1)Cc1cccc(F)c1 (stereo unspecified)
30 µM, 30.03 µM
  Percent Effect: 7.214%

## COCCN1CCCC(c2nc(C)n3c(C)c(C)sc23)C1 (stereo unspecified)
30.3 µM, […]
  Percent Effect: -27.06%

## Cc1sc2c(C3CCCN(S(C)(=O)=O)C3)nc(C)n2c1C (stereo unspecified)
30.3 µM, […]
  Percent Effect: 73.25%

## Cc1sc2c(C3CCCN(C(C)C)C3)nc(C)n2c1C (stereo unspecified)
30.3 µM, […]
  Percent Effect: -21.43%

## O=C(O)C(F)(F)F.c1cncc(CN2Cc3nccn3CC(Cn3cncn3)C2)c1 (stereo unspecified)
30 µM, 30.03 µM
  Percent Effect: -73.02%

## Cc1nnc(C(C)NCC2(c3ccc(Cl)cc3)CCOCC2)o1 (stereo unspecified)
30.3 µM, […]
  Percent Effect: -12.99%

## Cc1nnc(C(C)NCC2(c3ccc(F)cc3)CCCCC2)o1 (stereo unspecified)
30.3 µM, […]
  Percent Effect: 9.19%

## COc1ccc(C2(CNC(C)c3nnc(C)o3)CCCCC2)cc1 (stereo unspecified)
30.3 µM, […]
  Percent Effect: 100.1%

## COc1cccc(C2(CNC(C)c3nnc(C)o3)CCCC2)c1 (stereo unspecified)
30.3 µM, […]
  Percent Effect: -15.21%

## Cc1nnc(C(C)NCC2(c3ccc(Cl)cc3)CCCC2)o1 (stereo unspecified)
30.3 µM, […]
  Percent Effect: -10.5%

## Cc1cccc(C2(CNC(C)c3nnc(C)o3)CCCC2)c1 (stereo unspecified)
30.3 µM, […]
  Percent Effect: 99.4%

## Cc1nccc(CNC(=O)NC(c2ncc(C)s2)C2CC2)n1 (stereo unspecified)
30 µM, 30.03 µM
  Percent Effect: -69.67%

## CN(C)CCOCc1nnc2n1CCN(Cc1ccco1)CC2.O=C(O)C(F)(F)F.O=C(O)C(F)(F)F
30.3 µM, […]
  Percent Effect: -5.145%

## CCC1=N[C@@]2(CC[C@@H]3CN(Cc4ccc(C)cc4)C[C@@H]32)C(=O)N1C.O=C(O)C(F)(F)F
30.3 µM, […]
  Percent Effect: -61.95%

Source: ChEMBL document CHEMBL3988442, “University of Dundee, Small-Polar-MMV Screening Library” (2021)
